Laboratory results from ChEMBL document CHEMBL1961873, “Compounds: GSK PKIS; Assays: Nanosyn kinase panel” (2012).

What follows are compounds tested against T1, Dual specificity protein kinase TTK (Homo sapiens) (UniProt P33981). Conditions: at 0.1 µM.
T1 sequence (whole entry): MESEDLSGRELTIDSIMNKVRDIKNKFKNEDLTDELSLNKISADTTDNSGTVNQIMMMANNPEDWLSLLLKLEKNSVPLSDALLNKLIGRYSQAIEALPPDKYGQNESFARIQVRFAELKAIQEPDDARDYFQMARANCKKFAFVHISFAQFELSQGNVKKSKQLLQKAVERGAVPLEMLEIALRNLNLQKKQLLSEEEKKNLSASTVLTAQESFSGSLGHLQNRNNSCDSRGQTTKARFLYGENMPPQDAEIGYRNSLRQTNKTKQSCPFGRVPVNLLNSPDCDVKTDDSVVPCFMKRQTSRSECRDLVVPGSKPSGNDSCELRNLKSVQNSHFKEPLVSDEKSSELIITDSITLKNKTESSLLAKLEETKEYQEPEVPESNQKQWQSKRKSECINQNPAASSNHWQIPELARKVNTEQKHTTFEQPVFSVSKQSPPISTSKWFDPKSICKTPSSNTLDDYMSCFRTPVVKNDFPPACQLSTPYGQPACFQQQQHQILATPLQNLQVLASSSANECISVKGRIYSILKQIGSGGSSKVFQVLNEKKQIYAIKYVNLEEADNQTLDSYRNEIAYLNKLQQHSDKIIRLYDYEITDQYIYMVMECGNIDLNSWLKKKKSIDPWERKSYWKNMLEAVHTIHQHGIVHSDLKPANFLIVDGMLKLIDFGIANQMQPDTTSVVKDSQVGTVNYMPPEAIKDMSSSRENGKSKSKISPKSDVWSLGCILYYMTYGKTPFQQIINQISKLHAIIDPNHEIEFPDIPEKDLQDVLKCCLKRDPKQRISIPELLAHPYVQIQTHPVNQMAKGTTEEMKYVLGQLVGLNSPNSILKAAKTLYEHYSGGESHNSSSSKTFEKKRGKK

Question: How did the inhibition turn out when CCS(=O)(=O)c1ccc(OC)c(Nc2ncc(-c3cccc(OC)c3)o2)c1 was run?
Answer: 2.75%

Question: How did the inhibition turn out when CCn1c(-c2nonc2N)nc2c(C#CC(C)(C)O)nc(OCCNC)cc21 was run?
Answer: 7.19%

Question: How did the inhibition turn out when CN1CCN(C(=O)c2ccc(NC(=O)Nc3ccc(N(C)c4ccnc(Nc5ccc(CS(C)(=O)=O)cc5)n4)cc3)cc2)CC1 was run?
Answer: 2.87%

Question: With CC(C)c1ccc(Nc2nccc(-c3cnn4ncccc34)n2)cc1 as the compound, how does the inhibition read?
Answer: 5.54%

Question: N#Cc1cccc(Nc2nccc(-c3cnn4ncccc34)n2)c1 was tested. Which inhibition did it give?
Answer: 11.2%

Question: Which inhibition does the source give for c1ccc(Cc2nc3ccc(Nc4ncnc5ccccc45)cc3[nH]2)cc1 here?
Answer: 5.97%

Question: Cc1ccc(C(=O)NC2CC2)cc1-c1ccc2[nH]ncc2c1 was tested. Which inhibition did it give?
Answer: -7.32%

Question: For COC(=O)Nc1nc2cc(Oc3ccc(NC(=O)Nc4cccc(Br)c4)cc3)ccc2[nH]1, which inhibition is on record?
Answer: 5.37%

Question: NC(=O)c1sc(-n2cnc3ccccc32)cc1OCc1ccccc1Br was tested. Which inhibition did it give?
Answer: 10.6%

Question: For c1ccc(Nc2ncc(-c3ccccc3)o2)cc1, which inhibition is on record?
Answer: 18.1%

Question: CCCN1CCCC(c2ccc(Nc3nc(Nc4cc(F)ccc4C(N)=O)c4cc[nH]c4n3)c(OC)c2)C1 (stereo unspecified) was tested. Which inhibition did it give?
Answer: 75.9%

Question: With Nc1ccc(C#Cc2cncnc2Nc2ccc(OCc3cccc(F)c3)c(Cl)c2)cc1 as the compound, how does the inhibition read?
Answer: 4.2%

Question: Which inhibition does the source give for CN(C)C(=O)O[C@H]1CN[C@H](C#Cc2cc3ncnc(Nc4ccc(OCc5cccc(F)c5)c(Cl)c4)c3s2)C1 here?
Answer: 4.75%

Question: How did the inhibition turn out when O=C1Nc2ccc(-c3cccnc3)cc2C1=Cc1cc(Br)c(O)c(Br)c1 was run?
Answer: 6.45%

Question: With CS(=O)(=O)Nc1cccc(-c2ccc3c(NC(=O)C4CC4)n[nH]c3c2)c1 as the compound, how does the inhibition read?
Answer: 2.91%

Question: For CCS(=O)(=O)c1ccc(OC)c(Nc2nccc(N(C)c3ccc4c(C)n[nH]c4c3)n2)c1, which inhibition is on record?
Answer: 10.8%

Question: With COc1cccc(-n2ncc3c(N/N=C/c4ccc(S(C)(=O)=O)cc4)ncnc32)c1 as the compound, how does the inhibition read?
Answer: 2.54%

Question: How did the inhibition turn out when Cc1ccc2c(-c3ccnc(Nc4cccc(C(F)(F)F)c4)n3)c(-c3ccccc3)nn2n1 was run?
Answer: 10.5%

Question: Which inhibition does the source give for Cc1ccc2c(-c3ccnc(Nc4ccc5c(c4)OCCO5)n3)c(-c3ccc(C(F)(F)F)cc3)nn2n1 here?
Answer: 4.62%

Question: How did the inhibition turn out when NS(=O)(=O)c1ccc(-c2cc3ccncc3cc2OCc2ccccc2)cc1 was run?
Answer: 9.2%

Question: Which inhibition does the source give for COc1ccc2ncnc(Nc3ccc(OCc4ccccc4)cc3)c2c1 here?
Answer: 2.89%

Question: How did the inhibition turn out when CCn1c(-c2nonc2N)nc2ccc(F)cc21 was run?
Answer: 12.1%

Question: N#Cc1c(NC(=O)c2ccccc2F)sc2c1CCCC2 was tested. Which inhibition did it give?
Answer: 1.48%

Question: COc1cccc(-n2nc(C)c3c(N/N=C(\C)c4ccncc4)ncnc32)c1 was tested. Which inhibition did it give?
Answer: 2.35%

Question: With OCc1ccc(-c2nc(-c3ccccn3)c(-c3ccc4c(c3)OCO4)[nH]2)cc1 as the compound, how does the inhibition read?
Answer: 7.41%

Question: CCOc1nccc2c1nc(-c1nonc1N)n2CC was tested. Which inhibition did it give?
Answer: 7.47%

Question: How did the inhibition turn out when NS(=O)(=O)c1ccc(N/N=C2\C(=O)Nc3ccc(Cl)cc32)cc1 was run?
Answer: 14%

Question: For Cc1ccc(O)cc1Nc1ccnc2ccc(S(C)(=O)=O)cc12, which inhibition is on record?
Answer: 8.17%

Question: For COC(=O)c1ccc2c(c1)C(=Cc1cc(Br)c(O)c(Br)c1)C(=O)N2, which inhibition is on record?
Answer: 13.3%

Question: Which inhibition does the source give for [O-][S+]1CCN(Cc2ccc(-c3ccc4ncnc(Nc5ccc(OCc6ccccc6)c(Cl)c5)c4c3)o2)CC1 here?
Answer: 8.87%

Question: With COc1cccc(-n2ncc3c(N/N=C/c4ccc(C)cc4)ncnc32)c1 as the compound, how does the inhibition read?
Answer: 18.3%

Question: O=S(=O)(CCOCc1ccc(-c2ccc3ncnc(Nc4ccc(OCc5cccc(F)c5)c(Cl)c4)c3c2)o1)c1ccccc1 was tested. Which inhibition did it give?
Answer: 6.45%

Question: How did the inhibition turn out when COc1cc(/C=N/Nc2ncnc3c2cnn3C(C)C)ccc1O was run?
Answer: 4.56%

The compounds below were run on T2, Receptor-type tyrosine-protein kinase FLT3 (Homo sapiens), P36888 [D835Y]. Conditions: at 1 µM.
T2 sequence (whole entry): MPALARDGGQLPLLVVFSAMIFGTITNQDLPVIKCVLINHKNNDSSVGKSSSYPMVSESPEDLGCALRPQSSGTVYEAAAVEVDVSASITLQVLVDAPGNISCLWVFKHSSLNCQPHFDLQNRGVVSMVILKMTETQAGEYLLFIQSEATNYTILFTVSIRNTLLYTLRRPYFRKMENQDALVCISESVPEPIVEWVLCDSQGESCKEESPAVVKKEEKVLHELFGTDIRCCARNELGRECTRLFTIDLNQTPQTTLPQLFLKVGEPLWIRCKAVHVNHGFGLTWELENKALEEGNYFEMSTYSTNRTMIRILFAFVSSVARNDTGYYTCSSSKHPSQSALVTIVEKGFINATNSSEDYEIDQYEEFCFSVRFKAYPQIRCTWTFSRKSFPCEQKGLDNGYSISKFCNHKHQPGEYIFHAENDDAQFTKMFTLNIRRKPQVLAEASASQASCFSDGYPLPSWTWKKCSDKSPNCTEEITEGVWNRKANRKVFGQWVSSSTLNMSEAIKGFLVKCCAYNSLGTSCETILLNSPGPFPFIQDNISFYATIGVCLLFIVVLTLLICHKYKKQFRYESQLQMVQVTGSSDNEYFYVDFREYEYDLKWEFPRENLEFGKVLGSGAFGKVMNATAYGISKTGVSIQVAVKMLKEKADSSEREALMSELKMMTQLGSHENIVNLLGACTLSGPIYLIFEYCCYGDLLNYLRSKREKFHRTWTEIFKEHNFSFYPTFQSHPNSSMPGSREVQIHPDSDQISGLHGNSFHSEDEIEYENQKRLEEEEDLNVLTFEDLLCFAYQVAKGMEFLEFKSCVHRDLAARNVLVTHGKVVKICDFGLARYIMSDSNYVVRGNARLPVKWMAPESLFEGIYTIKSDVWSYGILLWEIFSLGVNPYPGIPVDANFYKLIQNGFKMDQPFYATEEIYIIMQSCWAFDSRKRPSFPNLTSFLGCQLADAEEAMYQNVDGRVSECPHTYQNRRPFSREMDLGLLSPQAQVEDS

Question: Which inhibition does the source give for CCS(=O)(=O)c1ccc(OC)c(Nc2ncc(-c3cccc(OC)c3)o2)c1 here?
Answer: 78.5%

Question: Which inhibition does the source give for CCn1c(-c2nonc2N)nc2c(C#CC(C)(C)O)nc(OCCNC)cc21 here?
Answer: -0.49%

Question: For CN1CCN(C(=O)c2ccc(NC(=O)Nc3ccc(N(C)c4ccnc(Nc5ccc(CS(C)(=O)=O)cc5)n4)cc3)cc2)CC1, which inhibition is on record?
Answer: 25.1%

Question: For CC(C)c1ccc(Nc2nccc(-c3cnn4ncccc34)n2)cc1, which inhibition is on record?
Answer: 23.1%

Question: For N#Cc1cccc(Nc2nccc(-c3cnn4ncccc34)n2)c1, which inhibition is on record?
Answer: 53.4%

Question: For c1ccc(Cc2nc3ccc(Nc4ncnc5ccccc45)cc3[nH]2)cc1, which inhibition is on record?
Answer: 5.06%

Question: Which inhibition does the source give for Cc1ccc(C(=O)NC2CC2)cc1-c1ccc2[nH]ncc2c1 here?
Answer: 3.33%

Question: COC(=O)Nc1nc2cc(Oc3ccc(NC(=O)Nc4cccc(Br)c4)cc3)ccc2[nH]1 was tested. Which inhibition did it give?
Answer: 5.43%

Question: Which inhibition does the source give for NC(=O)c1sc(-n2cnc3ccccc32)cc1OCc1ccccc1Br here?
Answer: -5.34%

Question: c1ccc(Nc2ncc(-c3ccccc3)o2)cc1 was tested. Which inhibition did it give?
Answer: 9.89%

Question: For CCCN1CCCC(c2ccc(Nc3nc(Nc4cc(F)ccc4C(N)=O)c4cc[nH]c4n3)c(OC)c2)C1 (stereo unspecified), which inhibition is on record?
Answer: 43.4%

Question: How did the inhibition turn out when Nc1ccc(C#Cc2cncnc2Nc2ccc(OCc3cccc(F)c3)c(Cl)c2)cc1 was run?
Answer: -6.67%

Question: How did the inhibition turn out when CN(C)C(=O)O[C@H]1CN[C@H](C#Cc2cc3ncnc(Nc4ccc(OCc5cccc(F)c5)c(Cl)c4)c3s2)C1 was run?
Answer: 4.09%

Question: How did the inhibition turn out when O=C1Nc2ccc(-c3cccnc3)cc2C1=Cc1cc(Br)c(O)c(Br)c1 was run?
Answer: 13.7%

Question: How did the inhibition turn out when CS(=O)(=O)Nc1cccc(-c2ccc3c(NC(=O)C4CC4)n[nH]c3c2)c1 was run?
Answer: -5.02%

Question: For CCS(=O)(=O)c1ccc(OC)c(Nc2nccc(N(C)c3ccc4c(C)n[nH]c4c3)n2)c1, which inhibition is on record?
Answer: -5.27%

Question: How did the inhibition turn out when COc1cccc(-n2ncc3c(N/N=C/c4ccc(S(C)(=O)=O)cc4)ncnc32)c1 was run?
Answer: 61.9%

Question: How did the inhibition turn out when Cc1ccc2c(-c3ccnc(Nc4cccc(C(F)(F)F)c4)n3)c(-c3ccccc3)nn2n1 was run?
Answer: 1.38%

Question: Which inhibition does the source give for Cc1ccc2c(-c3ccnc(Nc4ccc5c(c4)OCCO5)n3)c(-c3ccc(C(F)(F)F)cc3)nn2n1 here?
Answer: -0.37%

Question: For NS(=O)(=O)c1ccc(-c2cc3ccncc3cc2OCc2ccccc2)cc1, which inhibition is on record?
Answer: 1.86%

Question: With COc1ccc2ncnc(Nc3ccc(OCc4ccccc4)cc3)c2c1 as the compound, how does the inhibition read?
Answer: 8.02%

Question: How did the inhibition turn out when CCn1c(-c2nonc2N)nc2ccc(F)cc21 was run?
Answer: 1.01%

Question: How did the inhibition turn out when N#Cc1c(NC(=O)c2ccccc2F)sc2c1CCCC2 was run?
Answer: -1.19%

Question: COc1cccc(-n2nc(C)c3c(N/N=C(\C)c4ccncc4)ncnc32)c1 was tested. Which inhibition did it give?
Answer: 1.49%

Question: With OCc1ccc(-c2nc(-c3ccccn3)c(-c3ccc4c(c3)OCO4)[nH]2)cc1 as the compound, how does the inhibition read?
Answer: -0.9%

Question: With CCOc1nccc2c1nc(-c1nonc1N)n2CC as the compound, how does the inhibition read?
Answer: -1.34%

Question: Which inhibition does the source give for NS(=O)(=O)c1ccc(N/N=C2\C(=O)Nc3ccc(Cl)cc32)cc1 here?
Answer: 16.4%

Question: How did the inhibition turn out when Cc1ccc(O)cc1Nc1ccnc2ccc(S(C)(=O)=O)cc12 was run?
Answer: -0.22%

Question: COC(=O)c1ccc2c(c1)C(=Cc1cc(Br)c(O)c(Br)c1)C(=O)N2 was tested. Which inhibition did it give?
Answer: 4.72%

Question: How did the inhibition turn out when [O-][S+]1CCN(Cc2ccc(-c3ccc4ncnc(Nc5ccc(OCc6ccccc6)c(Cl)c5)c4c3)o2)CC1 was run?
Answer: -1.91%

Question: COc1cccc(-n2ncc3c(N/N=C/c4ccc(C)cc4)ncnc32)c1 was tested. Which inhibition did it give?
Answer: 10.3%

Question: For O=S(=O)(CCOCc1ccc(-c2ccc3ncnc(Nc4ccc(OCc5cccc(F)c5)c(Cl)c4)c3c2)o1)c1ccccc1, which inhibition is on record?
Answer: -7.19%

Question: COc1cc(/C=N/Nc2ncnc3c2cnn3C(C)C)ccc1O was tested. Which inhibition did it give?
Answer: 23.1%
